PubChem BioAssay
Inconclusive results are not listed. Calls of active or inactive are those of the source.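 Rule for the calls, unless noted: active = viability at or under a set limit in both replicates, limit being median viability minus 3 SD (cut at about 48% in these data, passing the limit was not always enough); inconclusive = at or under the limit in just one replicate; inactive = at or above the limit in both replicates.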

Assays:
[1] = Her2 expression decrease, cell viability multiplex – SKBR3 breast tumor cells, AlphaScreen, ATP viability, primary screen (AID 461;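 active = Her2 level under about 52% in both replicate screens, with viability over 70% of control, limit read from the data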;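 for Her2 level: lower value means less Her2 protein in the cells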;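 for viability: percent of carrier control wells set as 100% viability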); conditions: SKBR3 Her2 protein level, 18-24 h, measured here: SKBR3 viability, ATP luminescence, at 10 µM
[2] = target: Receptor tyrosine-protein kinase erbB-2 (Homo sapiens) (UniProt P04626); assay: as above; conditions: 18-24 h, at 10 µM, stronger effect = lower value
Receptor tyrosine-protein kinase erbB-2 (Homo sapiens), sequence (P04626 whole entry, looked up): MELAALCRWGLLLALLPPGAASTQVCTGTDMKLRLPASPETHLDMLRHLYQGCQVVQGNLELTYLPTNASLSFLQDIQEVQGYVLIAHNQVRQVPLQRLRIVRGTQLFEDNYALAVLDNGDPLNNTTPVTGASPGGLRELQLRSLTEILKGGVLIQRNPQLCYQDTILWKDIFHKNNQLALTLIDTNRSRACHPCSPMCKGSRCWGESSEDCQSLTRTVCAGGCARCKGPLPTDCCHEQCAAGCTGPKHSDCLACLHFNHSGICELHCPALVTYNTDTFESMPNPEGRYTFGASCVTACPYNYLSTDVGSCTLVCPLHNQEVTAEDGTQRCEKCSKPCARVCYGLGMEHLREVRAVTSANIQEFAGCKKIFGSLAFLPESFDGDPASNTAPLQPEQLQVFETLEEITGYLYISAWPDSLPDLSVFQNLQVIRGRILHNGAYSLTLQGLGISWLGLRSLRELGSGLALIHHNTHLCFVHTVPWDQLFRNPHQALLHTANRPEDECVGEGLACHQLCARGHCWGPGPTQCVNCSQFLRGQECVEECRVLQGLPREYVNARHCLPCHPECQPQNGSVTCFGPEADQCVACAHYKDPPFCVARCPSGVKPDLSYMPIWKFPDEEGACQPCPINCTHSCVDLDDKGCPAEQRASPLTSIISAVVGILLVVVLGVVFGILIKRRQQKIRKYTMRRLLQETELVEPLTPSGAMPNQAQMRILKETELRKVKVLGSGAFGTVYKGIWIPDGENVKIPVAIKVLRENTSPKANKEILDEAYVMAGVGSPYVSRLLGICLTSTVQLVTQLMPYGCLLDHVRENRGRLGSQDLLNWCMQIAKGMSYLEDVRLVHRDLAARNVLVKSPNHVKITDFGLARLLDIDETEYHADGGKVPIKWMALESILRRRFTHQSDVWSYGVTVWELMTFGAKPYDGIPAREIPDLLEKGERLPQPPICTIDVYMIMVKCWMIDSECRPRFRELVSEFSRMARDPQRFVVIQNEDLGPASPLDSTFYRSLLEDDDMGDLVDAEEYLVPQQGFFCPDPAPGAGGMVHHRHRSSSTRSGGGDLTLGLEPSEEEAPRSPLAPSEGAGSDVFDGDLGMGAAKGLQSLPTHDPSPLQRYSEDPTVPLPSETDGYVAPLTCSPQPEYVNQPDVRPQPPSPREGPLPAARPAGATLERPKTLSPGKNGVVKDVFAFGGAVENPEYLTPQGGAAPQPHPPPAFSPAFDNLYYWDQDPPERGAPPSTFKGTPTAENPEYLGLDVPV

[3] = reduced viability of SK-BR-3 breast cancer cells – cell-based, 24 h, human, pilot screen (AID 572;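 active = viability at or below 10% of carrier control in both of two separate runs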;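 note: compound exposure lasted between 18 and 24 h rather than exactly 24 h; 100% = carrier-treated control wells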); conditions: SK-BR-3 viability, CellTiter-Glo luminescence, at 10 µM, stronger effect = lower value
[4] = HUVEC growth inhibition – cell-based, human, primary screen (AID 575;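 active = viability at or below 30% in both replicate assays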;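 note: 100% = median of untreated cell wells with 0.1% DMSO on each plate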); conditions: HUVEC proliferation, CellTiter-Glo luminescence, 72 h; at 10 µM; stronger effect = lower value
[5] = H69AR cell proliferation blockers – human, duplicate replicates, primary screen (AID 580); conditions: H69AR lung tumor cells viability, ATP luminescence, 72 h; at 10 µM; stronger effect = lower value;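 note: 100% = mean luminescence of untreated wells and 0% = no signal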
[6] = MRP1 drug-resistance reversers in H69AR cells – cell-based, doxorubicin co-treatment, pilot screen (AID 601;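 active = viability loss from added drug above about 55%, and viability with drug at most 40%, in both replicates, limit read from the data, passing the limit was not always enough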); conditions: CellTiter-Glo, 72 h, at 10 µM; for differential viability (reversal): stronger effect = higher value
[7] = yeast transport mutant growth inhibition pilot in 384-well plates, post-Golgi transport modulator project (AID 636; in the data active = inhibition above about 31%); conditions: absorbance 615 nm, about 18 h, stronger effect = higher value
[8] = growth suppression of yeast trafficking mutant, preliminary HTS, modulators of trafficking downstream of Golgi apparatus project, 1536-format plate, OD 615 nm (AID 637; in the data active = inhibition above about 30%); conditions: yeast transport mutant growth, absorbance 615 nm, 18 h; stronger effect = higher value
[9] = S. cerevisiae growth inhibition in permissive medium (OD615), pilot counter-assay for S. cerevisiae lifespan shortening project, permissive growth control (AID 705;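 active = growth inhibition above 25% in both replicates, a cutoff set 3 SD above the mean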); conditions: OD615, 24 h, at 10 µM, stronger effect = higher value
[10] = S. cerevisiae growth inhibition in restrictive medium, OD615, pilot screen, restrictive growth control, yeast lifespan reduction project (AID 706;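 active = growth inhibition above a set limit, 3 SD over mean compound inhibition, in both replicates, cut at about 43% in these data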;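 note: modified DeaD lifespan yeast strain shifted to restrictive glucose medium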); conditions: OD615, 48 h, at 10 µM, stronger effect = higher value
[11] = doxorubicin toxicity protection in MRP-1 cells – H69AR cells, CellTiter-Glo, duplicate, MRP-1 activator project, pilot screen (AID 807;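 active = viability increase at or above a cutoff of the median across tested compounds plus 3 SD, cut at about 8.5% in these data, passing the limit was not always enough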;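 note: compound pretreatment 18-22 h then 72 h combined with doxorubicin; 0% = doxorubicin alone and 100% = vehicle without doxorubicin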); conditions: H69AR viability with doxorubicin, CellTiter-Glo luminescence; at 10 µM; stronger effect = higher value
[12] = viability of HCT116 without oncogenic beta-catenin – human colon tumor cells, pilot screen (AID 823;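 active = cell viability at or below a set limit in both duplicate runs, the limit being the all-compound median minus 4 SD, cut at about 23% in these data, passing the limit was not always enough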;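 note: 0% = wells killed by 20 µM Hyamine and 100% = untreated DMSO cell wells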); conditions: HCT116 beta-catenin knockout viability, CellTiter-Glo, 60 h; at 10 µM; stronger effect = lower value
[13] = viability of PTEN-null HCT116 cells – cell-based, HCT116 clonal line, CellTiter-Glo, pilot screen (AID 824;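 active = viability at or below 27.92% in each of two runs, the all-compound median minus 4 SD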;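 note: 0% = 20 µM Hyamine control and 100% = vehicle cell control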); conditions: HCT116 PTEN-deleted viability, 60 h, at 10 µM, stronger effect = lower value
[14] = RAM pathway blockade in budding yeast – dse1pr::URA3 reporter, 5-FOA selection, pilot screen (AID 869;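 active = inhibition over a set limit, the all-compound mean plus 3 SD, in both replicate runs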;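 note: 0% = DMSO wells with no growth and 100% = 10 µM 1-NA-PP1 with full growth; RAM network block rescues cells from 5-FOA so hits raise OD615 growth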); conditions: S. cerevisiae dse1pr::URA3 5-FOA growth, OD615, 2 d; at 10 µM; stronger effect = higher value; strain carries analog-sensitive mutant Cbk1 kinase
[15] = RAM signaling pathway blockade in yeast – S. cerevisiae, Pdr1DBD-CYC8 efflux-inhibited sensitized strain, primary screen (AID 1298;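 active = RAM network inhibition above 8.4% in each of two replicates, 3 SD over the compound average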;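 note: 0% = DMSO untreated cells without growth and 100% = 10 µM 1-NA-PP1 full growth; higher means more yeast growth rescued from 5-FOA killing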); conditions: S. cerevisiae cbk1-as DSE1-URA3 strain, 5-FOA growth OD615, 2 d; at 50 µM; stronger effect = higher value
[16] = H69AR cells + 2 uM doxorubicin, measured here: viability with 2 uM doxorubicin, stronger effect = lower value
[17] = H69AR cells, compound alone cytotoxicity

| Structure (SMILES) | viability [1] | Her2 level [2] | viability [3] | viability [4] | viability [5] | differential viability (reversal) ([6]; H69AR cells + 2 uM doxorubicin) | viability [6, 16] | viability [6, 17] | inhibition [7] | inhibition [8] | growth inhibition [9] | growth inhibition [10] | viability increase [11] | viability [12] | viability [13] | inhibition [14] | RAM network inhibition [15] |
| --- | --- | --- | --- | --- | --- | --- | --- | --- | --- | --- | --- | --- | --- | --- | --- | --- | --- |
| O=C(C1COc2ccccc2O1)N1CCCC1 (stereo not drawn) | 80% | 112% (inactive) | 80% (inactive) | 86.8% (inactive) | 94.8% (inactive) | 1.71% (inactive) | 93.1% | 94.8% | -1.41% (inactive) | -10.2% (inactive) | -16.3% (inactive) | -10.1% (inactive) | -0.88% (inactive) | 105% (inactive) | 96.9% (inactive) | 2.62% (inactive) | -0.78% (inactive) |
| CCOc1ccc(C2CC(c3cccc(OC)c3)Nc3nc(N)nn32)cc1 (stereo not drawn) | 91.5% | 114% (inactive) | 91.5% (inactive) | 95.8% (inactive) | 90.7% (inactive) | -2.32% (inactive) | 93% | 90.7% | 3.85% (inactive) | 5.5% (inactive) | 5.33% (inactive) | 13.6% (inactive) | -0.23% (inactive) | 99% (inactive) | 87.1% (inactive) | 1.65% (inactive) | 4.8% (inactive) |
| CC(C)(C)SCCNC(=O)COc1ccccc1 | 112% | 88.5% (inactive) | 112% (inactive) | 88.4% (inactive) | 96.8% (inactive) | 11.8% (inactive) | 85% | 96.8% | -6.22% (inactive) | 4% (inactive) | -2.07% (inactive) | 4.92% (inactive) | 0.03% (inactive) | 95.7% (inactive) | 96.6% (inactive) | 1.81% (inactive) | 2.63% (inactive) |
| CC(Oc1ccccc1)C(=O)NC1CC(C)(C)NC(C)(C)C1 (stereo not drawn) | 92% | 92.5% (inactive) | 92% (inactive) | 79.8% (inactive) | 94% (inactive) | 2.97% (inactive) | 91% | 94% | -2.69% (inactive) | -1% (inactive) | -11.8% (inactive) | -2.76% (inactive) | -3.63% (inactive) | 97.1% (inactive) | 96.9% (inactive) | -0.135% (inactive) | 2.18% (inactive) |
| Cc1cc(C)n2nc(SCc3nc4ccccc4[nH]3)nc2n1 | 87.5% | 81% (inactive) | 87.5% (inactive) | 98.3% (inactive) | 95.7% (inactive) | 8.56% (inactive) | 87.2% | 95.7% | 2.13% (inactive) | 3.28% (inactive) | -5.58% (inactive) | 15.5% (inactive) | -2.9% (inactive) | 91.2% (inactive) | 95.5% (inactive) | 1.77% (inactive) | 1.24% (inactive) |
| CCCN(CCC)C(=O)c1c(C)[nH]c(C(=O)OCC)c1C | 98% | 110% (inactive) | 98% (inactive) | 106% (inactive) | 81.4% (inactive) | -12.4% (inactive) | 93.8% | 81.4% | -0.38% (inactive) | -2.33% (inactive) | 4.14% (inactive) | -3.27% (inactive) | -3.62% (inactive) | 92.9% (inactive) | 86.7% (inactive) | 2.12% (inactive) | 1.44% (inactive) |
| CSc1cccc(NC(=O)C2CCN(S(=O)(=O)c3ccc(F)cc3)CC2)c1 | 77.5% | 70.5% (inactive) | 77.5% (inactive) | 93.7% (inactive) | 84.4% (inactive) | -0.92% (inactive) | 85.3% | 84.4% | -7.57% (inactive) | -6.23% (inactive) | -1.68% (inactive) | -13.7% (inactive) | -4.63% (inactive) | 64.3% (inactive) | 62% (inactive) | 1.71% (inactive) | 7.8% (inactive) |
| COC1CCCCC1Nc1cccc(SC)c1 (stereo not drawn) | 100% | 112% (inactive) | 100% (inactive) | 104% (inactive) | 88.3% (inactive) | 10.6% (inactive) | 77.7% | 88.3% | -3.25% (inactive) | -3% (inactive) | -1.82% (inactive) | -18.4% (inactive) | -3.29% (inactive) | 80.6% (inactive) | 75.1% (inactive) | 1.83% (inactive) | 7.2% (inactive) |
| COc1ccc(C(c2sc3nc(C)nn3c2O)N2CCCCC2)cc1 (stereo not drawn) | 90% | 94.5% (inactive) | 90% (inactive) | 111% (inactive) | 81.8% (inactive) | -13.7% (inactive) | 95.5% | 81.8% | -2.95% (inactive) | 1% (inactive) | -3.33% (inactive) | 8.2% (inactive) | -1.47% (inactive) | 100% (inactive) | 95.2% (inactive) | 0.45% (inactive) | 3.51% (inactive) |
| C=CCn1c(SC(C)C(=O)NC2(C#N)CCCCC2)nnc1-c1ccc(OC)cc1 (stereo not drawn) | 90% | 73.5% (inactive) | 90% (inactive) | 109% (inactive) | 92.2% (inactive) | 13.9% (inactive) | 78.3% | 92.2% | -7.07% (inactive) | -5.25% (inactive) | -4.51% (inactive) | -9.22% (inactive) | -2.25% (inactive) | 90% (inactive) | 87.7% (inactive) | 1.29% (inactive) | 0.47% (inactive) |
| COc1ccccc1NCN1C(=O)CCC1=O | 102% | 98% (inactive) | 102% (inactive) | 104% (inactive) | 82.4% (inactive) | -20.8% (inactive) | 103% | 82.4% | -7.47% (inactive) | 2% (inactive) | -9.71% (inactive) | 1.64% (inactive) | -0.43% (inactive) | 102% (inactive) | 95.5% (inactive) | 1.98% (inactive) | 3.27% (inactive) |
| CCOC(=O)C1=C(C)N(C)C(=O)NC1c1cccc(O)c1 (stereo not drawn) | 102% | 85% (inactive) | 102% (inactive) | 90.1% (inactive) | 86.9% (inactive) | -13.7% (inactive) | 101% | 86.9% | -0.9% (inactive) | -6.5% (inactive) | -6.63% (inactive) | 4.03% (inactive) | -0.55% (inactive) | 99.2% (inactive) | 95.9% (inactive) | -0.435% (inactive) | -0.57% (inactive) |
| COc1ccc(OCC(=O)N2CC3(C)CC2CC(C)(C)C3)cc1 (stereo not drawn) | 96% | 84% (inactive) | 96% (inactive) | 108% (inactive) | 99.8% (inactive) | 17% (inactive) | 82.8% | 99.8% | -3.2% (inactive) | -2.9% (inactive) | -9.87% (inactive) | -0.89% (inactive) | 0.69% (inactive) | 97.9% (inactive) | 92% (inactive) | 1.06% (inactive) | 1.07% (inactive) |
| Cc1cc(C)cc(NC(=O)CSc2nnc(Cc3cccn3C)n2-c2ccc(F)cc2)c1 | 87% | 84% (inactive) | 87% (inactive) | 63.1% (inactive) | 86.6% (inactive) | 14% (inactive) | 72.6% | 86.6% | -1.2% (inactive) | -11.5% (inactive) | 3.92% (inactive) | 14.7% (inactive) | -4.83% (inactive) | 74.6% (inactive) | 71.6% (inactive) | 3.69% (inactive) | 7.38% (inactive) |
| CCOC(=O)/C=C1\CC(=O)Nc2nonc2N1 | 112% | 92.5% (inactive) | 112% (inactive) | 109% (inactive) | 105% (inactive) | 9.69% (inactive) | 95.7% | 105% | -1.73% (inactive) | 0.97% (inactive) | 0.64% (inactive) | 9.22% (inactive) | -2.08% (inactive) | 97.5% (inactive) | 95.3% (inactive) | 0.615% (inactive) | 1.93% (inactive) |
| Cc1cc(NS(=O)(=O)c2ccc(NC(=O)COc3ccccc3C(C)C)cc2)no1 | 98% | 90.5% (inactive) | 98% (inactive) | 80.9% (inactive) | 88.9% (inactive) | 1.26% (inactive) | 87.6% | 88.9% | -5.2% (inactive) | -3.33% (inactive) | -12% (inactive) | -18.1% (inactive) | -1.38% (inactive) | 93.6% (inactive) | 83.4% (inactive) | 2.17% (inactive) | 4.16% (inactive) |
| CC(C)n1c(CN2CCN(C)CC2)nc2c1c(=O)n(C)c(=O)n2C | 95.5% | 86% (inactive) | 95.5% (inactive) | 93.8% (inactive) | 98.5% (inactive) | 9.28% (inactive) | 89.2% | 98.5% | -7.57% (inactive) | 1.8% (inactive) | -7.82% (inactive) | 4.92% (inactive) | 0.07% (inactive) | 101% (inactive) | 103% (inactive) | 0.885% (inactive) | 5.22% (inactive) |
| COc1cc(C2N3CC4(C)CN2CC(C)(C3)C4)ccc1O (stereo not drawn) | 94% | 123% (inactive) | 94% (inactive) | 105% (inactive) | 104% (inactive) | 11.5% (inactive) | 92.3% | 104% | -0.51% (inactive) | -2% (inactive) | -5.33% (inactive) | 1.65% (inactive) | 0.39% (inactive) | 104% (inactive) | 98% (inactive) | 1.72% (inactive) | 0.39% (inactive) |
| Nc1[nH]nc2nc(N3CCCC3)nc(-c3ccccc3)c12 | 113% | 97.5% (inactive) | 113% (inactive) | 92% (inactive) | 95.6% (inactive) | 7% (inactive) | 88.6% | 95.6% | -6.27% (inactive) | 2.1% (inactive) | -6.15% (inactive) | -9.01% (inactive) | -4.09% (inactive) | 99% (inactive) | 90.9% (inactive) | 0.285% (inactive) | -0.16% (inactive) |
